# Most compounds without a hit are left out; they make up all but 8.1% or so of the library.
# KB-3-1 tox: kills parental KB-3-1 adenocarcinoma cells; AID 1347075; Potency, µM (titrated, usually from 46.1 µM), usual class: cytotoxic; 400,000 tested, 1.4% active; KB-3-1 viability, CellTiter-Glo ATP luminescence, 72 h; further: on the % scale 0 is the no-effect control and ±100 the full control effect; nearly all actives have a fitted effect of over 60% in size
#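 Multi-concentration cytotoxicity screen in KB-3-1 cells grown in DMEM lacking phenol red with 10% FBS. After 72 h at 37 °C with compound, ATP-dependent luminescence was recorded.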
# MCF10A rereplic: induces DNA re-replication in MCF 10a normal breast cells; MCF 10A DNA re-replication, Hoechst nuclear intensity, 48 h; Potency, µM (series often up to 46.1 µM), for inactives: at the highest dose activity, positive = re-replication, actives largely listed as activators; 350,000 tested, 2.9% active; further: % of control where 0% means no effect; nearly all actives have a fitted effect of over 50% in size
# KB-V1 MDR tox: kills drug-selected multidrug resistant KB-V1 cells; KB-V1 MDR cells viability, CellTiter-Glo, 72 h; Potency, µM (doses to about 46.1 µM), most hits filed as cytotoxic; 400,000 tested, 3.4% active; AID 1347076; further: on the % scale 0 is the no-effect control and ±100 the full control effect; nearly all actives have a fitted effect of over 60% in size
#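 Cytotoxicity toward P-gp-expressing KB-V1 cells was determined as loss of CellTiter-Glo luminescence after 72 h at 37 degrees C. Compounds were tested in quantitative HTS format across a concentration range, with curves fitted to normalized data.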
# SW480 rereplic: DNA re-replication induction in SW480 cells; SW480 DNA re-replication, Hoechst DNA content imaging, 48 h; Potency, µM (titrated, usually from 46.1 µM), for the others: at the top dose re-replication activation, most hits filed as activators; 340,000 tested, 1.8% active; further: % of control where 0% means no effect; nearly all actives have a fitted effect of over 55% in size
#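 First, 250 cells per well were seeded. Next, compound or vehicle (23 nL) was pinned in, plates sat 48 hr at 37 C. Finally Hoechst was added for 40 min before fluorescence scanning.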
# ELG1 DNA repair: blocks ELG1-dependent DNA repair in HEK293T cells. Potency, µM (doses to about 46.1 µM), for the others: top-dose activity change, negative = inhibition, usual class: inhibitors. 330,000 tested, 2.3% active. HEK293T ELG1-luciferase reporter, luminescence, 16 h; DNA damage induced by 5-fluorouridine; further: on the % scale 0 is the no-effect control and ±100 the full control effect; nearly all actives have a fitted effect of over 55% in size
#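 Overnight (16 hr) co-exposure of 2,000 cells/well to 5-fluorouridine and compound at 37 °C preceded detection. Luciferase was quantified via ONE-Glo luminescence; loss of signal denotes inhibition.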
# An asterisk follows results filed as active; i = inactive; ? = inconclusive; / = not tested or not shown; ! = repeats disagree; [ ] = another dose, or the depositor's remark. The call rests on the fitted dose curve; in most records, active means well fitted curve in the direction sought with a large enough effect; inconclusive means small, poorly fitted or top-dose-only effect, or another doubt; inactive means no such curve, though single readings can be large; an effect the other way counts as inactive or inconclusive. Potency means the concentration at half of the fitted maximal effect.
SMILES,KB-3-1 tox,MCF10A rereplic,KB-V1 MDR tox,SW480 rereplic,ELG1 DNA repair
CCc1ccc(-c2nn(Cc3ccccc3)cc2C=O)cc1,i,0.3%,i,4.61µM*,?
CCOC(=O)C12C(=O)OCC1C2c1ccccc1 (stereo not given),?,/,i,/,/
CCOC(=O)c1ccc(NC(=O)N2C[C@@H]3C[C@@H](C2)c2cccc(=O)n2C3)cc1,i,4.8%,i,-5.9%,2.6%
COc1ccc(NC(c2ccccc2F)P(=O)(Oc2ccccc2)Oc2ccccc2)cc1 (stereo not given),i,-0.1%,i,8.3%,18.4µM*
CC(C)CCNC(=O)c1c(N)n(Cc2ccc3c(c2)OCO3)c2nc3ccccc3nc12,i,?,?,2.59µM*,?
COc1ccc(C(=O)Oc2cccc3cccnc23)cc1S(=O)(=O)N1CCOCC1,i,?,i,?,-0.1%
Nc1ccc(C2(c3ccc(N)cc3)c3ccccc3-c3ccccc32)cc1,i,16.5%,i,0.9%,?
CCC(=NCc1ccc(F)cc1)c1c(O)n(C)c(=O)n(C)c1=O,?,-2.3%,14.6µM*,-20.3%,7.94µM*
CCCCCCn1c(=O)c(C(=O)Nc2ccncc2)c(O)c2ccccc21,/,/,/,/,-6.0%
CCCCCn1c(=O)c(C(=O)Nc2cc(C)ccn2)c(O)c2ccccc21,i,12.3%,?,-5.6%,-6.7%
CN(C)CCN=Cc1c(O)n(CCC2=CCCCC2)c(=O)[nH]c1=O,i,-1.0%,i,-3.8%,0.3%
O=C1C=C2C=CC3C[C@@]2(O1)C1CCCCN31 (stereo not given in full),/,21.1µM*,/,?,/
CCN1C[C@@]2(COC)C3[C@@H](OC)[C@H]4[C@@H]1[C@@]3(C1C[C@@]3(O)[C@H](OC(=O)c5ccccc5)C1[C@]4(OC(C)=O)[C@@H](O)[C@H]3OC)[C@@H](OC)C[C@H]2O (stereo not given in full),i,-0.2%,i,14.9%,/
Cn1cc(C(=O)OCC(=O)NC2(C#N)CCCCC2)c2ccccc21,i,-2.7%,i,-0.8%,-1.7%
COc1ccc(C2SCC(=O)Nc3c2c(=O)[nH]n3C2CCCCCC2)cc1OC (stereo not given),i,-1.9%,?,-5.3%,?
Nc1c(C(=O)NCC2CCCO2)c2nc3ccccc3nc2n1Cc1ccco1 (stereo not given),i,2.59µM*,i,13µM*,23.1µM*
Cc1nccn1-c1c([N+](=O)[O-])c(=O)n(C)c2ccccc12,i,10.3µM*,i,-2.4%[9.22 µM],9.0%
O=c1c2ccccc2nc(CNCC2CCCO2)n1-c1ccc(F)cc1 (stereo not given),i,-1.4%,?,-6.0%,7.2%
Brc1ccc2c(c1)-n1nncc1CN(CC1CCCCC1)C2,i,/,i,/,/
CC(=O)O[C@H]1C[C@@H]2OC3C=C(C)CCC3(C)[C@@]1(C)[C@@]21CO1 (stereo not given in full),2.31µM*,1.03µM*,1.64µM*,9.2µM*,/
C[C@]12CC[C@H](O)C[C@H]1CCC1C2CC[C@]2(C)[C@@H](c3ccc(=O)oc3)C[C@H]3O[C@]132 (stereo not given in full),?,13.3µM*,?,?,/
C[C@H]1O[C@@H](O[C@H]2[C@@H](O)C[C@@H](O[C@H]3[C@@H](O)C[C@H](O[C@H]4CC[C@@]5(C)[C@H](CC[C@@H]6[C@@H]5CC[C@]5(C)[C@@H](C7=CC(=O)OC7)CC[C@]65O)C4)O[C@@H]3C)O[C@@H]2C)C[C@H](O)[C@@H]1O,0.0103µM*,/,?,/,/
Cc1cc(S(=O)(=O)NCC(C)C)ccc1OCC(=O)N1CCN(Cc2ccccc2)CC1,i,7.9%,i,?,?
CSc1ccccc1NC(=O)CN(C)CC(=O)c1[nH]c(C)c(C(C)=O)c1C,i,?,?,15.3%,16.4µM*
Cc1cc(C(=O)OCC(=O)Nc2cccc(F)c2)c(C)n1C1CC1,i,3.9%,i,1.4%,-6.2%
SMILES,KB-3-1 tox,MCF10A rereplic,KB-V1 MDR tox,SW480 rereplic,ELG1 DNA repair
CSCCC(c1nnnn1Cc1ccccc1)N1CCC2(CC1)C(=O)NCN2c1ccccc1 (stereo not given),i,/,14.6µM*,/,/
CC(=O)C1CCC2C3CCC4CC(O)CCC4(C)C3CCC12C (stereo not given),i,?,i,19.6%,0.4%
CCCCn1c(=O)c(C(=O)Nc2ccccc2)c(O)c2ccccc21,i,-1.6%,13µM*,0.9%,19.7%
O=S(=O)(c1ccc(Cl)cc1)N1Cc2ccccc2-n2nncc2C1,i,/,i,/,/
COc1cccc(-n2c(O)c(C=NCCN3CCOCC3)c(=O)[nH]c2=O)c1,?,-6.7%,i,-3.7%,9.2%
C[C@]12CC[C@@H]3c4cc(O)c(O)cc4CC[C@H]3[C@@H]1CC[C@@H]2O,6.51µM*,25.9µM*,13µM*,?,/
COCCNC(=O)c1c(N)n(CCC(C)C)c2nc3ccccc3nc12,i,3.26µM*,16.4µM*,?,5.8µM*
CCOC(=O)c1ccc(NC(=O)c2cccn(Cc3ccccc3F)c2=O)cc1,i,/,5.8µM*,/,/
CCN(CC)c1ccc(N=Cc2c(O)n(CCc3ccc(OC)c(OC)c3)c(=O)[nH]c2=O)cc1,?,?,16.4µM*,?,2.59µM*
CC12CCC(O)CC1CCC1C2CCC2(C)C(C3=CC(=O)OC3)CCC12O (stereo not given),1.16µM*,?,0.731µM*,5.8µM*,/
COCCOC(=O)c1c(N)n(Cc2ccco2)c2nc3ccccc3nc12,i,-2.1%,i,-0.3%,-3.6%
Cc1cccc(-n2c(=S)[nH]c3ccccc3c2=O)n1,i,-0.8%,i,-12.8%,-16.4%
c1ccc(CCNCc2cccs2)cc1,i,-3.1%,i,-28.6%,3.0%
COC(=O)C1=C(c2cc3ccccc3s2)C[C@@H]2CC[C@H]1N2C(=O)NC1CCCCC1,?,20.6µM*,?,?,/
C[C@]12CC[C@H](N)CC1=CCC1C2CC[C@@]2(C)C1CC[C@@H]2O (stereo not given in full),i,?,i,18.4µM*,16.4µM*
CCOC(=O)c1ccc(NC(=O)c2sc3nc4c(cc3c2N)N2CCC4CC2)cc1,i,/,i,/,/
CSCCC(c1nnnn1-c1c(C)cccc1C)N1CCC(n2c(=O)[nH]c3ccccc32)CC1 (stereo not given),i,/,i,/,/
CSCCC(c1nnnn1C1CCCC1)N1CCC(n2c(=O)[nH]c3ccccc32)CC1 (stereo not given),i,/,23.1µM*,/,/
O=c1cc(-c2ccc(O)cc2)oc2c(C3O[C@H](CO)[C@@H](O)[C@H](O)[C@H]3O)c(O)cc(O)c12 (stereo not given in full),i,-5.8%,i,?,9.2%
COCCNC(=O)c1c(NC(=O)c2ccc(Br)o2)n(Cc2ccccc2)c2nc3ccccc3nc12,i,5.8µM*,11.6µM*,?,?

# Screening results as filed in PubChem BioAssay.
